Results reported in PubChem BioAssay AID743312 (Broad Institute, 2014).
Measured potencies and affinities stand elsewhere. Calls of active or inactive are those of the source. No rule for the calls is given here.

Assay: toxicity to A549 lung cells – cell-based, plate reader, dry powder, set 6, cytotoxicity control, dose response (AID 743312)
Conditions: series mostly up to 26 µM
In the case of OCc1nc2ccccc2n1CCOc1ccccc1, the outcome is reported as “inactive”. In the case of FC(F)(F)c1cccc(OCCn2cnc3ccccc32)c1, the outcome is reported as “inactive”. For O=S(=O)(c1ccc(OCCn2cnc3ccccc32)cc1)N1CCOCC1, the outcome was “inactive”. In the case of c1ccc2c(c1)ncn2CCOc1ccc2c(c1)CCC2, the outcome is reported as “inactive”. For CC(C)(C)c1ccc(OCCn2cnc3ccccc32)c(Cl)c1, the outcome was “inactive”. With Clc1ccc(OCCn2cnc3ccccc32)c(Cl)c1 the outcome was “inactive”. For Cc1ccc(OCCn2cnc3ccccc32)c(C)c1, the outcome was “inactive”. In the case of S=c1[nH]c2cc(Cl)ccc2n1CCOc1ccccc1, the outcome is reported as “inactive”. In the case of Cc1ccc(C(C)C)c(OCCn2c(N)nc3ccccc32)c1, the outcome is reported as “inactive”. In the case of CCSc1nc2ccccc2n1CCOc1ccccc1, the outcome is reported as “inactive”. In the case of CS(=O)(=O)c1ccc(OCCn2cnc3ccccc32)cc1, the outcome is reported as “inactive”. For Cc1ccc(C(C)C)c(OCCn2c(NC#N)nc3ccccc32)c1, the outcome was “inactive”. In the case of Cc1cccc(OCCn2c(=S)[nH]c3c(F)cccc32)c1, the outcome is reported as “inactive”. With CC(C)Oc1ccc(OCCn2c(=S)[nH]c3ccccc32)cc1 the outcome was “inactive”. For Cc1cccc(OCCn2c(=S)[nH]c3ccccc32)c1, the outcome was “inactive”. In the case of COc1ccc(OCCn2cnc3ccccc32)cc1, the outcome is reported as “inactive”. In the case of Cc1cccc(OCCn2cnc3ccccc32)c1, the outcome is reported as “inactive”. In the case of Fc1ccc(OCCn2c(=S)[nH]c3ccccc32)cc1, the outcome is reported as “inactive”. In the case of CSc1nc2ccccc2n1CCOc1ccc(C)cc1, the outcome is reported as “inactive”. For CSc1nc2ccccc2n1CCOc1cc(C)ccc1C(C)C, the outcome was “inactive”.
